Laboratory results taken from PubChem BioAssay (NCI).
Compounds without any hit were thinned out: in the full panel of roughly 83,000, 20% have a hit.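 Plates (96-well) were seeded with cells, treated with compound at one concentration, and incubated for 48 hours before percent growth was determined.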 A number with no mark means an inactive call. Active and inactive are the calls of the source. How the source made its calls: active means growth percent below 10; inactive means the rest.

Each compound was assayed on HL-60(TB) leukemia (assay: NCI-60 one-dose screen, 48 h (100 = growth as untreated, 0 = no growth, -100 = all killed)). Details: 10 µM unless noted.

SMILES | growth
CCOC(=O)c1cc(C#N)n2ncc3ccccc3c12 | 105%
CCN(Cc1ccccc1)C1CCN(Cc2cc(Br)ccc2O)CC1 | 50.1%
O=S(=O)(Cc1ccccc1)c1ccccc1 | 96.5%
CC(C)(C)NC(=O)C(OC(=O)c1cccc(Cl)c1)c1ccc(Cl)cc1 (stereo not given) | 103%
C[C@]1(CO)C[C@@H](O)C[C@]2(C)[C@@H]1CC[C@@]13C[C@@H]4[C@@H](C[C@H]12)[C@]4(C)C3 | 103%
CCOC(=O)c1c2c(n3ccccc13)C(=O)c1ncccc1C2=O | -28.8% (active)
Cc1ccnc2c1ccc1c(C)ccnc12 | -5.64% (active)
Clc1ccccc1Nc1nnc(-c2ccncc2)s1 | 79.1%
CCN(CC)CCCC(C)Nc1c2c(nc3ccc(OC)cc13)CCCC2 (stereo not given) | 80.3%
O=C(CN1CCOCC1)Nc1ccc2ncnc(Nc3ccc(Oc4cccc(F)c4)c(Cl)c3)c2c1 | 84.5%
COc1ccc(C(=O)/C=C/c2cc3ccccc3n3nnnc23)cc1 | 92.1%
N#C/C(=C\c1ccc(C(F)(F)F)cc1)c1cc2ccccc2[nH]1 | 89.3%
Cc1nnc(-c2ccc3c(c2)nc(/C=C/c2ccccc2)n3C2CCCCC2)o1 | 65.3%
Cc1ccc(C(=O)N(CCCN)[C@@H](c2nc3cc(Cl)ccc3c(=O)n2Cc2ccccc2)C(C)C)cc1 | -58.3% (active)
CCCCCCNCc1cc(C(C)(C)C)cc(CNCCCCCC)c1O | -45.1% (active)
CC(=O)Nc1ccc2nc3ccc(NC(C)=O)cc3[n+](-c3ccccc3)c2c1 | 4% (active)
C/C(=N\OC(=O)Nc1cccc(Cl)c1)c1ccccc1 | 110%
N#CC1=C(N)Oc2c(c(=O)[nH]c3ccc(Cl)cc23)C12C(=O)c1ccccc1C2=O | 99.8%
CCCCCCCC/C=C/CCCCCCCC1=NC(C)(C)CN1CCO | -61.5% (active)
S=c1nc(CS)[nH]c2ccccc12 | 101%

SMILES | growth
O=C(Nc1ccc(Cl)cn1)C1(c2ccccc2)CCCCC1 | 51.5%
CCOC(=O)c1cc(C(=O)c2ccc(Br)cc2)n2ccc(/C=C/c3cc[n+](CC(=O)c4ccc(OC)cc4)cc3)cc12 | 58.1%
O=C(/C=C/c1cccc(Nc2ccnc3cc(Cl)ccc23)c1)c1ccc(Cl)cc1 | 47.6%
CC(C)Cn1c2c(c(=S)[nH]c1=O)CCC2 | 107%
CCOC(=O)c1ccc2n1CCCc1cnc(NC(C)=O)nc1-2 | 109%
C[n+]1ccccc1/C=C/c1ccc2cccc(O)c2n1 | 79.2%
C=C1CCC2C3(C)COC(c4ccc(OC)cc4Br)OC3CCC2(C)C1/C=C/C1=CCOC1=O (stereo not given) | 31.8%
O=c1sn(-c2cccc3ccccc23)c(=O)n1Cc1ccccc1 | 51.2%
COc1ccc(C(=O)Cn2c(C(=O)c3ccc(Cl)cc3)nc3ccccc32)cc1 | 42.2%
O=[N+]([O-])c1ccc(Sc2ncccn2)c([N+](=O)[O-])c1 | -31.8% (active)
O=C1Nc2cc(-c3ccc(O)cc3)ccc2/C1=C/c1ccc[nH]1 | -8.12% (active)
CCCNc1nc(N(C)O)nc(N(C)O)n1 | 3.47% (active)
O=C(N/N=C/c1ccncc1)c1ccc(C(F)(F)F)nc1Nc1cccc(C(F)(F)F)c1 | -16.7% (active)
CCOC(=O)c1cc(C(=O)c2ccc(F)cc2F)n2ccccc12 | 96.4%
COc1cc2c(cc1I)-c1c(cc(OC)c(OC)c1OC)CC[C@@H]2NC(C)=O | 6.93% (active)
CCOc1ccc2c(c1)CC[C@@H]1[C@@H]2CC[C@]2(C)[C@@H](O)[C@@H](O)C[C@@H]12 | 97%
CCCCCCCCCCCC(=O)OC(C)C(=O)NCCCC (stereo not given) | 99.4%
O=C(C[Si](CC(=O)c1cccc(C(F)(F)F)c1)CC(=O)c1cccc(C(F)(F)F)c1)c1cccc(C(F)(F)F)c1 | -40.8% (active)
C=C1C(=O)O[C@H]2[C@H]1CC/C(C(=O)Nc1ccc(OC)c(C(N)=O)c1O)=C\CC[C@@]1(C)O[C@@H]21 | 0.316% (active)
O=C1O[C@H]([C@H](O)CO)C(O)=C1O | 99.5%
